Test results taken from PubChem BioAssay.
“And” between values parts separate entries of the source, which are not always exact repeats. Equal values may be shown once. Inconclusive results are not listed. The source made the active and inactive calls.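 Rule for the calls, unless noted: active = percent response above 42, roughly 3 SD of non-fluorescent test compounds; inactive = the rest.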

How the values were obtained:
[1] = yeast TOR pathway RPL19A-GFP modulators, primary screen, cell-based, S. cerevisiae, multiplex flow cytometry (AID 1862; in the data active = percent of DMSO control GFP below about 86%;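 note: lower values mimic rapamycin by blocking the RPL19A rise seen in DMSO cells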); conditions: S. cerevisiae RPL19A-GFP strain, flow cytometry fluorescence, 3 h; at 10 µM; stronger effect = lower value
[2] = modulators of MEP2-GFP levels in yeast, primary screen, S. cerevisiae, multiplex flow cytometry (AID 1867;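 active = GFP response, as percent of the DMSO control, above the screen-wide mean plus 3 SD, about 139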;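 note: median GFP channel fluorescence of barcode-gated MEP2-GFP cells measured by flow cytometry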); conditions: S. cerevisiae MEP2-GFP strain, 3 h, at 10 µM, stronger effect = higher value, 100% means same as DMSO wells
[3] = modulators of CIT2-GFP expression in yeast, primary screen, S. cerevisiae, GFP fusion, multiplex flow cytometry (AID 1870;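 active = percent response above a set limit, the screen-wide mean plus 3 SD, cut at about 130% in these data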;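 note: barcoded CIT2-GFP strain pooled with four other GFP strains with rapamycin as positive control; median GFP fluorescence per well over plate mean of DMSO wells so 100% = DMSO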); conditions: 3 h, at 10 µM, stronger effect = higher value
[4] = modulators of LAP4-GFP expression in yeast, primary screen, S. cerevisiae, multiplex flow cytometry (AID 1873;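 active = GFP signal, as percent of the solvent control, above the screen mean plus 3 SD, about 149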); conditions: 3 h, at 10 µM, stronger effect = higher value
[5] = modulators of AGP1-GFP expression in yeast TOR pathway, primary screen, cell-based, multiplex flow cytometry, S. cerevisiae (AID 1887;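 active = GFP signal above the screen-wide mean plus 3 SD, that is over about 124.5% of the solvent control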;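 note: AGP1-GFP fusion strain of S. cerevisiae within a five-strain barcoded multiplex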); conditions: 3 h, at 10 µM, stronger effect = higher value
[6] = inhibitors of CD8+ T cell-vesicle binding, pilot screen, LFA-1/ICAM-1 modulator project, MLPCN validation set, flow cytometry (AID 2523;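 active = response below a set limit, under 55% cells CD8-positive and vesicle-bound, and CD8 cells' 90th-percentile brightness under 279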;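 for vesicle binding response: mean PE anti-B7-1 fluorescence of CD8+ cells relative to row control; 100% = QL9-loaded vesicles with DMSO vehicle in the same plate row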); conditions: 2C mouse CD8+ T cells, at 7 µM, stronger effect = lower value; double positive events: measured here: CD8+/vesicle+ event percentage
[7] = target: Integrin beta-1 (Homo sapiens) + Integrin alpha-4 (Homo sapiens) (UniProt P13612+P05556); assay: inhibition of HUTS-21 binding to VLA-4, pilot screen, VLA-4 allosteric modulator project, U937 cells, HUTS-21 mAb, flow cytometry, validation set (AID 2674;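 active = inhibition above 50%, about 3 SD of the validation set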;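 note: antibody binding induced by the VLA-4 ligand LDV present at three times its Kd; 0% = LDV ligand with antibody and no compound and 100% = antibody without LDV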); conditions: HUTS-21 LIBS mAb binding, at 6.7 µM, stronger effect = higher value, binding induced by LDV ligand
Chain of Integrin beta-1 (Homo sapiens) + Integrin alpha-4 (Homo sapiens) (P05556 whole entry, looked up): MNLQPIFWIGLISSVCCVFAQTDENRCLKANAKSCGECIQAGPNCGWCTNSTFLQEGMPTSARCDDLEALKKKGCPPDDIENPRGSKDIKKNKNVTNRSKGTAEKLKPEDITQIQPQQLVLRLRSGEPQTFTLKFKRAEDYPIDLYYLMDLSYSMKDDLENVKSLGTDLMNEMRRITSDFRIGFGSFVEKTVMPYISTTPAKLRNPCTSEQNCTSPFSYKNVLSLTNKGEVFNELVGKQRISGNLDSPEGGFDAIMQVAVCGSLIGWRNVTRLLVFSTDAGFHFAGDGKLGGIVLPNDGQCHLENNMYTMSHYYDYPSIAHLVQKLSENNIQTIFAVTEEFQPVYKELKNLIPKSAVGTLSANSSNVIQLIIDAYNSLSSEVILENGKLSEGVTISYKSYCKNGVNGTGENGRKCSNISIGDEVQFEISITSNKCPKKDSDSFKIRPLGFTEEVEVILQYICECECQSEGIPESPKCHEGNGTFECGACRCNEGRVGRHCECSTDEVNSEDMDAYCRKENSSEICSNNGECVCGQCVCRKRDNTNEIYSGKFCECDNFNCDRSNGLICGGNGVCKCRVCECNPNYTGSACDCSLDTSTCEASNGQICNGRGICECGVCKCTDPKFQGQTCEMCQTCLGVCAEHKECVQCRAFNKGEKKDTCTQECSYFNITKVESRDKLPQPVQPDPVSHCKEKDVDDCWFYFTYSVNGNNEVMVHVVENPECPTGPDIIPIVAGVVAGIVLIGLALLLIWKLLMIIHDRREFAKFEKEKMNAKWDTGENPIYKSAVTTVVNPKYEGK
Chain of Integrin beta-1 (Homo sapiens) + Integrin alpha-4 (Homo sapiens) (P13612 whole entry, looked up): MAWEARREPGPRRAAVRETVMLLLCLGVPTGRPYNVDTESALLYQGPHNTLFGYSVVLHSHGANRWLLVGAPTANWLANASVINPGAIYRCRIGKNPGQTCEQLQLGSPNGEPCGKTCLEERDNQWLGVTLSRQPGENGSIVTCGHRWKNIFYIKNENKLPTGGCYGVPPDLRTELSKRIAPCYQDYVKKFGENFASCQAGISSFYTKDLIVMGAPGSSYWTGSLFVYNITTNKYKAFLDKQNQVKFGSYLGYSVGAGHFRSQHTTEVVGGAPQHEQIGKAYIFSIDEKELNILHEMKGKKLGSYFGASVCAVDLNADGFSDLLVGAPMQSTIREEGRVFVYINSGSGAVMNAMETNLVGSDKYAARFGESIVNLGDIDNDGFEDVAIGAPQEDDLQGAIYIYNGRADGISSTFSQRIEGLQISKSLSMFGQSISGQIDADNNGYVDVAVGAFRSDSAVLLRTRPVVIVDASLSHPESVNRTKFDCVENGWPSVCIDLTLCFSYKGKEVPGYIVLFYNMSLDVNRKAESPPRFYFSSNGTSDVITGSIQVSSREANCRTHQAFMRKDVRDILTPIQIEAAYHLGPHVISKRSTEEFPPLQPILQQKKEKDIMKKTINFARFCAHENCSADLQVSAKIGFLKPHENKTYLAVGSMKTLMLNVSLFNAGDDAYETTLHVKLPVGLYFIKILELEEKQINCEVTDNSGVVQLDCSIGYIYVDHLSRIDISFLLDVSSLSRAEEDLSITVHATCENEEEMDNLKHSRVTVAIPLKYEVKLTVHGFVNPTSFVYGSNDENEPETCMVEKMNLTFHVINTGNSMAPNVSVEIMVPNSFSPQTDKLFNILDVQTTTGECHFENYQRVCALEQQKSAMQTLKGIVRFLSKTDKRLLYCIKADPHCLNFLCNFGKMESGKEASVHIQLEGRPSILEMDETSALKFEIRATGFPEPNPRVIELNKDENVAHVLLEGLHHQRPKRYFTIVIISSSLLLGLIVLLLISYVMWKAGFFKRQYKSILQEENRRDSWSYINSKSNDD

[8] = superoxide lowering in aged yeast cells, pilot screen, validation compound set (AID 2706;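 active = superoxide response below 65% of plate, a cut near 3 SD across the whole screen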;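 note: yeast exposed to compound for one week at 30 degrees C before staining; 100% = mean of all compound wells on the same plate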); conditions: S. cerevisiae aging, superoxide DHE fluorescence; at 10 µM; stronger effect = lower value
[9] = target: Beta-adrenergic receptor kinase 1 (Homo sapiens) (UniProt P25098); assay: GRK2 binders displacing RNA aptamer, biochemical, validation, human GRK2, bead flow cytometry (AID 488806;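 active = aptamer binding inhibition above 30%, about 3 SD of noise from non-fluorescent compounds; inactive = inhibition at or below 30%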); conditions: bead-bound GRK2, FAM-aptamer displacement, at 10 µM, stronger effect = higher value
Chain of Beta-adrenergic receptor kinase 1 (Homo sapiens) (P25098 whole entry, looked up): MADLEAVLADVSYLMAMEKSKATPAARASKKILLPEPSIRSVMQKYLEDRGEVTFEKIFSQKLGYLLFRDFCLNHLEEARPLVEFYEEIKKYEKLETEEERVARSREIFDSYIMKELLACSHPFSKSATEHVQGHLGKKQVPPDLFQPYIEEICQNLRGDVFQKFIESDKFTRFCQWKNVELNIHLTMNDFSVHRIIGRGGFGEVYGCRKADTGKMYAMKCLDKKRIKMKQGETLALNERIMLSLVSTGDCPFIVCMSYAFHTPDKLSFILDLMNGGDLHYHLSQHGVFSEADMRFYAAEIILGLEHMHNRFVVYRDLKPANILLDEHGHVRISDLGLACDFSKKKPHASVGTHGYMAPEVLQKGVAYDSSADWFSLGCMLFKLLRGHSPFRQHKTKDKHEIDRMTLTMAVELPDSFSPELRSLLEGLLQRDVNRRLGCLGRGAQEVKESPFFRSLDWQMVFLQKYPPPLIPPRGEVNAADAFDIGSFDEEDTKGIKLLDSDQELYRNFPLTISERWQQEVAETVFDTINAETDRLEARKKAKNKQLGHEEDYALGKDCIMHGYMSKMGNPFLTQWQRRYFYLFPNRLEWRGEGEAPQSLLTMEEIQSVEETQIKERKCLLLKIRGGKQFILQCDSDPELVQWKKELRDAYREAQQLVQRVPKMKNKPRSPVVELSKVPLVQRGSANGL

[10] = target: Beta-2 adrenergic receptor (Homo sapiens) (UniProt P07550); assay: beta2AR agonists driving receptor internalization, pilot screen, cell-based, FAP fluorogen, flow cytometry, validation set (AID 504459); conditions: Am2.2-beta2AR cells, FAP surface receptor flow cytometry; at 10 µM; stronger effect = higher value;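 note: agonist-driven loss of surface beta2AR via internalization measured by FAP dye flow cytometry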
Chain of Beta-2 adrenergic receptor (Homo sapiens) (P07550 whole entry, looked up): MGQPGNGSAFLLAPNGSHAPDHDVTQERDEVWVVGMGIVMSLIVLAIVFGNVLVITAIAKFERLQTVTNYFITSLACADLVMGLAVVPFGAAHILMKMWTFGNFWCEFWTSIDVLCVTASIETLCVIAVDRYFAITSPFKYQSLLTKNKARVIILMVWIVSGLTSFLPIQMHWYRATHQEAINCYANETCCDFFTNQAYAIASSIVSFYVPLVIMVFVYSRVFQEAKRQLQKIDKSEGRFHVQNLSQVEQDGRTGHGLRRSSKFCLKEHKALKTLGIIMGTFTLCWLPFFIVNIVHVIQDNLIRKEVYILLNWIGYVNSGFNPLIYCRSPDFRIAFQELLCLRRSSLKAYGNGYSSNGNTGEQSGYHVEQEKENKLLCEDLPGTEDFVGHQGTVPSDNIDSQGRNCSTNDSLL

[11] = target: AP-2 complex subunit beta (Homo sapiens) (UniProt P63010); assay: inhibitors of arrestin peptide binding to AP2, pilot screen, biochemical, validation set, GST-AP2 beads, flow cytometry (AID 504541;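 active = inhibition above 54%, about 3 SD of non-fluorescent compounds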;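 note: AP2 carries R879A mutation and is captured from E. coli lysate; bead-bound FITC arrestin peptide fluorescence measuring arrestin peptide binding to AP2; 0% = DMSO wells and 100% = excess unlabeled arrestin peptide control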); conditions: FITC arrestin peptide, at 10 µM, stronger effect = higher value, AP2 beta2 appendage fragment, R879A mutant
Chain of AP-2 complex subunit beta (Homo sapiens) (P63010 whole entry, looked up, the tested form may be a part, one chain of several): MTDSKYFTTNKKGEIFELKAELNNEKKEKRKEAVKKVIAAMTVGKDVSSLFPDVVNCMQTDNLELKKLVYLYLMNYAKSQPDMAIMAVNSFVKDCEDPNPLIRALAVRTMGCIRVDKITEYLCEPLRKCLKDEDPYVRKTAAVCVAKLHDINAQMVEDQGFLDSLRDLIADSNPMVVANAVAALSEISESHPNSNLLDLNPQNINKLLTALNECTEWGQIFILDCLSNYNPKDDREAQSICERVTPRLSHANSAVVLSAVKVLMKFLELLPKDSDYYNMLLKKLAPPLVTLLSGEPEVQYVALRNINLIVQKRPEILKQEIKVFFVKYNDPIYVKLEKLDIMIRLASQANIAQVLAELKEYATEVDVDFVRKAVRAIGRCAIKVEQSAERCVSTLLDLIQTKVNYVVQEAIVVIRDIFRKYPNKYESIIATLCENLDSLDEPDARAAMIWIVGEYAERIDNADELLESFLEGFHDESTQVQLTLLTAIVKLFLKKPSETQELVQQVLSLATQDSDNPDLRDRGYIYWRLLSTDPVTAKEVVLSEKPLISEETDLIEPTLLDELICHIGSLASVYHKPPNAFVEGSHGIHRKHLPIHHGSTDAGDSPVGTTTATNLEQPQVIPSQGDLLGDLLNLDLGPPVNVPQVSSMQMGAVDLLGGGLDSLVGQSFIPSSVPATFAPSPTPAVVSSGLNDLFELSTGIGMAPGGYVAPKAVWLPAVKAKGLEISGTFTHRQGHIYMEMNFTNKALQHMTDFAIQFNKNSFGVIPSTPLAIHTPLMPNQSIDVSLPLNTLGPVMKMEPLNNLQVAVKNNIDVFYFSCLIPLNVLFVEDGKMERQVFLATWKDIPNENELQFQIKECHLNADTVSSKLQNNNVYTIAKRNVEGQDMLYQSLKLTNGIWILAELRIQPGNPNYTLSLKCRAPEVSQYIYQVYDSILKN

[12] = yeast V-ATPase proton transport modulators, S. cerevisiae, pHLuorin, HTS validation (AID 504600; in the data active = response above about 15%;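 note: plate controls were DMSO for no effect and reference compound for full effect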); conditions: S. cerevisiae pHLuorin cytosolic pH, at 10 µM, stronger effect = higher value
[13] = tested on: anti-desmoglein-3 scFv antibody binding to human DSG3; assay: inhibitors of anti-DSG3 scFv binding to DSG3, pilot screen, biochemical, validation compound set, bead-based, flow cytometry (AID 588368;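 active = binding below the plate cutoff, the plate median minus 3 SD, with a reading above zero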;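 note: signal is the median channel fluorescence of bead-bound GFP antibody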); conditions: Protein G beads, DSG3-Fc, scFv-GFP binding, at 10 µM, stronger effect = lower value
[14] = inhibitors of fungal efflux pumps CDR1, CDR2, MDR1, pilot screen, validation compound set, multiplex, phenotypic (AID 588506;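 active = efflux inhibition above 0.42, the validation set average plus 4 SD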;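 note: Nile Red retained in cells so higher fluorescence means more efflux inhibition; 0 = negative control wells and 1 = enniatin B 25 µM full block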); conditions: S. cerevisiae pump-expressing triplex, Nile Red efflux flow cytometry; at 10 µM; stronger effect = higher value; the pumps come from Candida albicans
[15] = target: ATP-binding cassette sub-family B member 6 (Homo sapiens) (UniProt Q9NP58); assay: ABCB6 transporter inhibitors, pilot screen, K562-ABCB6 cells, flow cytometry, validation set (AID 588550;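 active = inhibition above the screen-wide mean plus 3 SD, about 51%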;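 note: 0% = DMSO wells and 100% = benzethonium chloride 70 µM positive control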); conditions: K562-ABCB6 porphyrin accumulation, 1 h, at 10 µM, stronger effect = higher value
Chain of ATP-binding cassette sub-family B member 6 (Homo sapiens) (Q9NP58 whole entry, looked up): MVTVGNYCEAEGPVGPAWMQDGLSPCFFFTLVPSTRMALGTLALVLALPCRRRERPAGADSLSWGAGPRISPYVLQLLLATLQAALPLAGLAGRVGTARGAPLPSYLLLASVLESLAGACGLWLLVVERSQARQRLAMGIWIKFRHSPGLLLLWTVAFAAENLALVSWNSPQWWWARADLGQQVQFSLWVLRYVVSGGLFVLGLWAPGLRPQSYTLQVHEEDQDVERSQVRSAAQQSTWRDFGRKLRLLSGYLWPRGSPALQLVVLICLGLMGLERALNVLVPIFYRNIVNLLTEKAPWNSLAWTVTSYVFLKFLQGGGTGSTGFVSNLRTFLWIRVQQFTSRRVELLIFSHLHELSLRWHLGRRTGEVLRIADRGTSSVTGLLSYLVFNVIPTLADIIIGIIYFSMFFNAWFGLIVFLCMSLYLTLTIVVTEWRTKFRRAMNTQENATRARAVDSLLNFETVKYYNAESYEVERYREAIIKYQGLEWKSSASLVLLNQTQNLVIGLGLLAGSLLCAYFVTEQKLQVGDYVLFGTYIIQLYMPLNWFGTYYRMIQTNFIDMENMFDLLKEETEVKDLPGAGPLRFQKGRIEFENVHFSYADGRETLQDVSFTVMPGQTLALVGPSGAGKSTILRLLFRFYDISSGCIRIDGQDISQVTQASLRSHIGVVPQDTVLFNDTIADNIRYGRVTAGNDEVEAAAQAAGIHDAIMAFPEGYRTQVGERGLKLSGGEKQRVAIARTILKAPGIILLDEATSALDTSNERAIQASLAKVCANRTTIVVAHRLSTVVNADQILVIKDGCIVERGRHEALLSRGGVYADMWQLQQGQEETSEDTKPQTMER

[16] = promoters of myeloid differentiation in arrested cells, primary screen, cell-based, GFP/MAC1 double positive, flow cytometry, validation set (AID 588685;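 active = differentiation response of at least 50%, scaled between solvent and reference control, from cells with both markers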;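 note: compound exposure lasts four days before antibody staining and flow analysis; 0% = DMSO wells and 100% = 5 µM fulvestrant positive control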); conditions: ER-HoxA9 marrow cells, stronger effect = higher value, normalized: vehicle 0, fulvestrant 100

SMILES	percent of DMSO control GFP [1]	GFP response vs DMSO [2]	percent response of DMSO control [3]	GFP response vs DMSO [4]	GFP response, % of DMSO [5]	double positive events [6]	vesicle binding response [6]	inhibition [7]	superoxide response (% of plate) [8]	aptamer binding inhibition [9]	response [10]	inhibition [11]	response [12]	binding (% of control) [13]	efflux inhibition (fraction of control) [14]	inhibition [15]	differentiation response [16]
COC(=O)c1ccc(NC(=O)C23CCC(C)(C(=O)O2)C3(C)C)cc1 (stereo not given)	95.2% (inactive)	104% (inactive)	102% (inactive)	115% (inactive)	106% (inactive)	64.8%	195% (inactive)	-2.82% (inactive)	99.7% (inactive)	2% (inactive)	-24.2% (inactive)	1.74% (inactive)	-1.33% (inactive)	110% (inactive)	-0.04 (inactive)	6% (inactive)	-4.99% (inactive)
O=C(CN1C(=O)c2ccccc2S1(=O)=O)Nc1ccccc1	95.5% (inactive)	126% (inactive)	112% (inactive)	84.2% (inactive)	92.8% (inactive)	67.7%	180% (inactive)	-72.1% (inactive)	98.5% (inactive)	0% (inactive)	-2.34% (inactive)	7.49% (inactive)	-1.17% (inactive)	99% (inactive)	-0.31 (inactive)	5% (inactive)	10.6% (inactive)
Cc1ccc(/C=N/Nc2nc(C(C)(C)C)cs2)o1	103% (inactive)	106% (inactive)	95.8% (inactive)	98.2% (inactive)	97.8% (inactive)	69.4%	302% (inactive)	17.3% (inactive)	80.8% (inactive)	5% (inactive)	4.35% (inactive)	-1.54% (inactive)	6.19% (inactive)	102% (inactive)	0.51 (active)	114% (active)	7.2% (inactive)
COc1ccc(CCNC(=O)c2ccc(Cl)cc2)cc1OC	103% (inactive)	109% (inactive)	107% (inactive)	121% (inactive)	111% (inactive)	59.6%	196% (inactive)	2.93% (inactive)	107% (inactive)	-1% (inactive)	6.98% (inactive)	-0.98% (inactive)	-0.59% (inactive)	104% (inactive)	0.39 (inactive)	-7% (inactive)	-17.7% (inactive)
COC(=O)CSc1nc2ccc(N)cc2s1	104% (inactive)	103% (inactive)	104% (inactive)	95.3% (inactive)	97.8% (inactive)	64.4%	189% (inactive)	-3.57% (inactive)	110% (inactive)	-1% (inactive)	5.1% (inactive)	4.01% (inactive)	-1.65% (inactive)	92% (inactive)	0.02 (inactive)	-5% (inactive)	12% (inactive)
CCOc1ccc2nc(NC(=O)NC3CCCCC3)sc2c1	104% (inactive)	105% (inactive)	98.6% (inactive)	107% (inactive)	107% (inactive)	64.2%	215% (inactive)	-1.09% (inactive)	89.5% (inactive)	4% (inactive)	3.3% (inactive)	42.2% (inactive)	-7.78% (inactive)	93.8% (inactive)	0.8 (active)	-4% (inactive)	-3.11% (inactive)
CCN(CC)CC(=O)Nc1c(C)cccc1C	106% (inactive) and 100% (inactive)	109% (inactive) and 94.1% (inactive)	101% (inactive) and 109% (inactive)	105% (inactive) and 98.2% (inactive)	107% (inactive) and 105% (inactive)	65.6% and 64.5%	12800% (inactive)	6.4% (inactive) and 0.94% (inactive)	87.6% (inactive) and 113% (inactive)	5% (inactive) and 0% (inactive)	-4.24% (inactive) and -9.06% (inactive)	-9.42% (inactive) and -7.53% (inactive)	-5.61% (inactive) and -5.05% (inactive)	94.5% (inactive) and 99.9% (inactive)	0.05 (inactive) and -0.1 (inactive)	10% (inactive) and 7% (inactive)	-8.8% (inactive) and -15.2% (inactive)
C[C@H](NC(=O)C1(c2ccccc2)CCN(C(=O)[C@H]2CSCN2C(=O)OC(C)(C)C)CC1)C(=O)O	105% (inactive)	103% (inactive)	99.6% (inactive)	110% (inactive)	117% (inactive)	62%	161% (inactive)	17.6% (inactive)	95.1% (inactive)	6% (inactive)	-18.9% (inactive)	-3.02% (inactive)	-2.91% (inactive)	103% (inactive)	-0.09 (inactive)	1% (inactive)	-1.05% (inactive)
CCSC(=O)CCCCCCCCCCCO	101% (inactive)	103% (inactive)	96.4% (inactive)	127% (inactive)	106% (inactive)	59.6%	348% (inactive)	20.2% (inactive)	78.1% (inactive)	0% (inactive)	-27.7% (inactive)	41.3% (inactive)	2.69% (inactive)	103% (inactive)	0.17 (inactive)	-2% (inactive)	-13.9% (inactive)
Cc1ccc2c(c1)c(=O)c1c3n2CCN(C(=O)CCl)C3CC1 (stereo not given)	96.3% (inactive)	102% (inactive)	97% (inactive)	106% (inactive)	111% (inactive)	58.2%	198% (inactive)	-10.5% (inactive)	108% (inactive)	18% (inactive)	-25.7% (inactive)	20.6% (inactive)	-19.6% (inactive)	96.7% (inactive)	0.46 (active)	1% (inactive)	0.92% (inactive)
